# Results reported in PMC8222333, “AsCas12a ultra nuclease facilitates the rapid generation of therapeutic cell medicines”.
# B1: GCCT (dsDNA)
# DNA 1: GCTATCTAGTGCTCAGTACGCACTGGCCTAGGAAACTTCTGGCAGGACCAGGTCATGAGATCGGAAGAGCACACGTCTGAACTCCAGTCA
# DNA 2: TGACTGGAGTTCAGACGTGTGCTCTTCCGATCTCATGACCTGGTCCTGCCAGAAGTTTCCTAGGCCAGTGCGTACTGAGCACTAGATAGC
# RNA: AAUUUCUACUCUUGUAGAUAGGAAACUUCUGGCAGGACC
# B2: GCGT (dsDNA)
# DNA 1: GCTATCTAGTGCTCAGTACGCACTGGCGTAGGAAACTTCTGGCAGGACCAGGTCATGAGATCGGAAGAGCACACGTCTGAACTCCAGTCA
# DNA 2: TGACTGGAGTTCAGACGTGTGCTCTTCCGATCTCATGACCTGGTCCTGCCAGAAGTTTCCTACGCCAGTGCGTACTGAGCACTAGATAGC
# RNA: AAUUUCUACUCUUGUAGAUAGGAAACUUCUGGCAGGACC
# B3: GGAA (dsDNA)
# DNA 1: GCTATCTAGTGCTCAGTACGCACTGGGAAAGGAAACTTCTGGCAGGACCAGGTCATGAGATCGGAAGAGCACACGTCTGAACTCCAGTCA
# DNA 2: TGACTGGAGTTCAGACGTGTGCTCTTCCGATCTCATGACCTGGTCCTGCCAGAAGTTTCCTTTCCCAGTGCGTACTGAGCACTAGATAGC
# RNA: AAUUUCUACUCUUGUAGAUAGGAAACUUCUGGCAGGACC
# B4: GGAC (dsDNA)
# DNA 1: GCTATCTAGTGCTCAGTACGCACTGGGACAGGAAACTTCTGGCAGGACCAGGTCATGAGATCGGAAGAGCACACGTCTGAACTCCAGTCA
# DNA 2: TGACTGGAGTTCAGACGTGTGCTCTTCCGATCTCATGACCTGGTCCTGCCAGAAGTTTCCTGTCCCAGTGCGTACTGAGCACTAGATAGC
# RNA: AAUUUCUACUCUUGUAGAUAGGAAACUUCUGGCAGGACC
# B5: GGAG (dsDNA)
# DNA 1: GCTATCTAGTGCTCAGTACGCACTGGGAGAGGAAACTTCTGGCAGGACCAGGTCATGAGATCGGAAGAGCACACGTCTGAACTCCAGTCA
# DNA 2: TGACTGGAGTTCAGACGTGTGCTCTTCCGATCTCATGACCTGGTCCTGCCAGAAGTTTCCTCTCCCAGTGCGTACTGAGCACTAGATAGC
# RNA: AAUUUCUACUCUUGUAGAUAGGAAACUUCUGGCAGGACC
# B6: GGAT (dsDNA)
# DNA 1: GCTATCTAGTGCTCAGTACGCACTGGGATAGGAAACTTCTGGCAGGACCAGGTCATGAGATCGGAAGAGCACACGTCTGAACTCCAGTCA
# DNA 2: TGACTGGAGTTCAGACGTGTGCTCTTCCGATCTCATGACCTGGTCCTGCCAGAAGTTTCCTATCCCAGTGCGTACTGAGCACTAGATAGC
# RNA: AAUUUCUACUCUUGUAGAUAGGAAACUUCUGGCAGGACC
# B7: GGCA (dsDNA)
# DNA 1: GCTATCTAGTGCTCAGTACGCACTGGGCAAGGAAACTTCTGGCAGGACCAGGTCATGAGATCGGAAGAGCACACGTCTGAACTCCAGTCA
# DNA 2: TGACTGGAGTTCAGACGTGTGCTCTTCCGATCTCATGACCTGGTCCTGCCAGAAGTTTCCTTGCCCAGTGCGTACTGAGCACTAGATAGC
# RNA: AAUUUCUACUCUUGUAGAUAGGAAACUUCUGGCAGGACC
# B8: GGCC (dsDNA)
# DNA 1: GCTATCTAGTGCTCAGTACGCACTGGGCCAGGAAACTTCTGGCAGGACCAGGTCATGAGATCGGAAGAGCACACGTCTGAACTCCAGTCA
# DNA 2: TGACTGGAGTTCAGACGTGTGCTCTTCCGATCTCATGACCTGGTCCTGCCAGAAGTTTCCTGGCCCAGTGCGTACTGAGCACTAGATAGC
# RNA: AAUUUCUACUCUUGUAGAUAGGAAACUUCUGGCAGGACC
# B9: GGCT (dsDNA)
# DNA 1: GCTATCTAGTGCTCAGTACGCACTGGGCTAGGAAACTTCTGGCAGGACCAGGTCATGAGATCGGAAGAGCACACGTCTGAACTCCAGTCA
# DNA 2: TGACTGGAGTTCAGACGTGTGCTCTTCCGATCTCATGACCTGGTCCTGCCAGAAGTTTCCTAGCCCAGTGCGTACTGAGCACTAGATAGC
# RNA: AAUUUCUACUCUUGUAGAUAGGAAACUUCUGGCAGGACC
# Biological target: dAsCas12a S542R (Acidaminococcus sp., UniProt U2UMQ6 1-1307, S542R;D908A;E993A;D1235A)
# Test: Spec-seq (native PAGE EMSA with sequencing of bound and unbound); 25 mM Tris-HCl pH 7.4, 150 mM KCl, 5 mM MgCl2, 10% glycerol, 1 mM DTT, 40 ng/uL salmon sperm DNA; 400 nM Cas12a, 480 nM crRNA, 50 nM library, 37 C 1 h; native PAGE at room temperature; high values mean tight binding
# Settings: protein: recombinant
# 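Also: relative affinity from the bound to unbound sequence frequency ratio in Spec-seq.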
row,Binder,binding signal [lnKA]
1,B1,-7.86
2,B2,-8.52
3,B3,-8.88
4,B4,-8.47
5,B5,-8.39
6,B6,-8.54
7,B7,-8.26
8,B8,-8.47
9,B9,-8.78

# Biological target: d-enCas12a (Acidaminococcus sp., UniProt U2UMQ6 1-1307, E174R;S542R;K548R;D908A;E993A;D1235A)
# Test: as above
# Settings: protein: recombinant
row,Binder,binding signal [lnKA]
1,B1,-5.97
2,B2,-5.91
3,B3,-5.71
4,B4,-5.75
5,B5,-5.85
6,B6,-5.99
7,B7,-4.74
8,B8,-3.7
9,B9,-5.68

# Biological target: d-enCas12a-Ultra (Acidaminococcus sp., UniProt U2UMQ6 1-1307, E174R;S542R;K548R;M537R;F870L;D908A;E993A;D1235A)
# Test: as above
# Settings: protein: recombinant
row,Binder,binding signal [lnKA]
1,B1,-2.67
2,B2,-3.51
3,B3,-3.48
4,B4,-3.35
5,B5,-3.43
6,B6,-3.45
7,B7,-1.64
8,B8,-0.996
9,B9,-2.87
